Nox1 inh: blocks human NADPH oxidase 1 activity | Q9Y5S8 | inhibition, % at 6.7 µM | 16,000 compounds, 0.81% hits | HT29 cells, luminol chemiluminescence ROS
Target sequence (Q9Y5S8 whole entry, looked up): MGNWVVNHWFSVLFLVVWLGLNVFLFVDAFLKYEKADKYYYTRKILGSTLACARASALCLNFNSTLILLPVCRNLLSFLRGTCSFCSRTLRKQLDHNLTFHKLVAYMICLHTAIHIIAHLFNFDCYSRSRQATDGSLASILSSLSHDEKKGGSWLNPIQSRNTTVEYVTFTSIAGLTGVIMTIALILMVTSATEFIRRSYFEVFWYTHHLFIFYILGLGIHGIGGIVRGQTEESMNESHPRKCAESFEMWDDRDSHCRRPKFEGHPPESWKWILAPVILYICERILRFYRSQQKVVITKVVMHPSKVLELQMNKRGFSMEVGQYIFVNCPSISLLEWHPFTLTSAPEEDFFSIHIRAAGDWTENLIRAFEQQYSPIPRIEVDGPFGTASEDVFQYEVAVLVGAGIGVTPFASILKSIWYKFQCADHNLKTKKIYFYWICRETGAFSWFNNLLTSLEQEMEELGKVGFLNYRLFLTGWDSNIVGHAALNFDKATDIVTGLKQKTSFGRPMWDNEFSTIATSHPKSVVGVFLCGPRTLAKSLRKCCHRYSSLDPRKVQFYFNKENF
TLR4 MyD88 blk: TLR4-MyD88 interaction inhibition; inhibition, % at 10 µM; AID 811; Cell-based TLR4-MyD88 binding inhibition assay; 16,000 compounds, 0.06% hits; in the data active = inhibition above about 45%
luminol inh ctr: luminol signal inhibition, Nox1 inhibitor counter-screen; HRP/luminol/H2O2 chemiluminescence counterscreen; inhibition, % at 6.7 µM; 16,000 compounds, 0.4% hits; AID 1823; also: reference of the scale not given here
OPRK1 antag MB: blocks the human kappa opioid receptor, Maybridge compounds | P41145 | OPRK1 cells, antagonist mode, fluorescence readout | inhibition, % at 9 µM | 16,000 compounds, 0.4% hits; in the data active = inhibition above about 50%
PME-1 Maybridge: inhibitors of human PME-1 in Maybridge library; Q9Y570; recombinant PME-1, FP-Rh probe fluorescence polarization; inhibition, % at 9 µM; 16,000 compounds, 0.5% hits; AID 2291; in the data active = inhibition above about 30%
Numbers stand for hits; n = inactive. Most compounds without a hit are left out; they make up all but 2.1% or so of the library. Rule as the data show it, unless noted: active = inhibition above about 75%; inactive = the rest.

SMILES | Nox1 inh | TLR4 MyD88 blk | luminol inh ctr | OPRK1 antag MB | PME-1 Maybridge
C=CCC1CC(=O)N(c2ccc(Cl)cc2)C1=O (stereo not drawn) | n | n | n | n | n
CC(=O)Nc1cc(C)nn1C | n | n | n | n | n
COc1ccccc1NS(=O)(=O)c1ccc(Cl)s1 | n | n | n | n | 32
O=C(O)c1cccc2cccc(C(=O)O)c12 | n | n | n | n | n
NNC(=O)CSc1nc2cccnc2s1 | 75.9 | n | n | n | n
O=C1C=C(I)C(=O)C=C1I | 86 | n | n | n | n
O=C1Nc2ccccc2/C1=C\c1c[nH]c2ccccc12 | n | n | n | n | 34.5
O=S(=O)(Cc1ccc(F)cc1)c1ccccc1 | n | n | n | n | n
O=C(NNc1nc(-c2cccc([N+](=O)[O-])c2)cs1)c1ccccc1Cl | 75.2 | n | n | n | n
CC(=O)c1ccc(Sc2cccc(C(F)(F)F)c2)c([N+](=O)[O-])c1 | n | n | n | n | 32
O=[N+]([O-])c1ccc(N/N=C2\CCOc3ccc(F)cc32)cc1 | n | n | n | 50 | n
COc1cc2c(cc1OC)C(C)N(C(=O)c1sc3ccccc3c1Cl)CC2 (stereo not drawn) | n | n | n | n | 51.9
C=CCn1c(SCc2n[nH]c(=S)n2C)nnc1-c1ccccc1 | n | n | 82 | n | n
CC(=O)c1sc(SCCS(=O)(=O)c2ccccc2)c2c1CC(C)(C)CC2=O | n | n | n | n | n
CCCCNc1ccc2c3c(cccc13)C(=O)N(CCCC)C2=O | n | 55.2 | n | 89.0 | n
O=C(Oc1ccccc1N1CCCCC1)c1ccco1 | 82.8 | n | n | n | n
Cn1c(CSc2ccccc2)n[nH]c1=S | n | n | n | n | n
CCOC(=O)C(=CNNc1ccnc2cc(Cl)ccc12)C(=O)OCC | 84 | n | n | n | n
O=C(Oc1ccccc1)c1cccnc1Oc1ccccc1 | n | n | n | n | n
NNC(=O)c1cnn(-c2ccc(Cl)cc2)c1C(F)(F)F | n | n | n | n | n
N#CCC(=O)NNC(=S)Nc1ccccc1 | 89.5 | n | n | n | n
NC(=O)c1sc(-c2ccsc2)cc1NC(=O)C(F)(F)F | n | n | n | n | n
Cn1c(-c2cc(C(C)(C)C)nn2Cc2ccc(F)cc2)n[nH]c1=S | n | n | 99 | n | n
O=C(O)c1ccccc1C(=O)c1ccc(Sc2ccccc2)c([N+](=O)[O-])c1 | n | n | n | n | n
CS(=O)(=O)/C(C#N)=C\c1ccc(Cl)s1 | n | n | n | 57.3 | n
SMILES | Nox1 inh | TLR4 MyD88 blk | luminol inh ctr | OPRK1 antag MB | PME-1 Maybridge
CCOC(=O)C1=C(Nc2ccc(OC(C)=O)cc2)C(=O)N(C(C)(C)C)C1 | 84 | n | n | n | n
O=S(=O)(Nc1ccc(OC(F)F)cc1)c1ccc(F)cc1 | n | n | n | n | n
Cc1nn(C(=O)c2cc(C)n(-c3ccccc3)n2)c(C)c1Br | n | n | n | n | 41
COC(=O)c1ccc(S(=O)(=O)NNC(=O)c2c(O)c3sccc3[nH]c2=O)n1C | n | n | 78 | n | n
Cc1ccc(CNC(=S)NCCO)cc1 | n | n | n | n | n
O=C(Nc1cc(C(F)(F)F)cc(C(F)(F)F)c1)c1ccccc1F | n | n | n | n | n
COc1ccc(CNC(=S)NCCCO)cc1 | n | n | 98.2 | n | n
CC(=O)Oc1ccc2ccccc2c1-c1c(OC(C)=O)ccc2ccccc12 | n | n | n | n | n
O=C(Oc1ccccc1N1CCOCC1)c1cccs1 | 98.3 | n | n | n | n
O=C(Cc1csc2ccccc12)Nc1ccc(F)cc1 | n | n | n | n | 57.9
O=C(Oc1ccccc1N1CCOCC1)c1cccnc1Oc1ccccc1 | 79.2 | n | n | n | n
Nc1ccc(C(=O)O)c2c(C(=O)O)cccc12 | n | n | n | n | 48.6
Fc1ccc(-c2nc(-c3cc(Cl)c(Cl)s3)cs2)cc1 | n | n | n | n | n
COc1cc(/C=N\n2c(C)n[nH]c2=S)cc(OC)c1OC | n | n | 100.9 | n | n
COc1ccc(-c2nc3cc4c(cc3o2)Oc2ccccc2N4)cc1 | n | n | n | 79.2 | n
CC1(C)OC(=O)C(=Cc2c[nH]c3ccccc23)C(=O)O1 | n | n | n | n | n
CCCc1nc2ccccc2nc1C | n | n | n | n | n
CS(=O)(=NC(=O)c1cnn2c(C(F)(F)F)cc(C(F)(F)F)nc12)c1ccc(Cl)cc1 (stereo not drawn) | n | n | n | n | n
CC(=O)Nc1ccc(S(N)(=O)=O)cc1Cl | n | n | n | n | n
Cc1onc(-c2ccccc2)c1C(=O)Oc1ccccc1N1CCOCC1 | n | n | n | n | n
Cn1c(=O)c2c(N)c([N+](=O)[O-])c(=O)n(C)c2n(C)c1=O | n | n | n | n | n

Screens: PubChem, The Scripps Research Institute Molecular Screening Center
